A number with no mark means an inactive call. Active and inactive are the calls of the source. The call rests on the fitted dose curve; in most records, active means well fitted curve in the direction sought with a large enough effect in the repeat runs; inconclusive means weak or mixed curves; inactive means flat fitted curve, though single readings scatter.
Assay: qHTS assay to test for compound auto fluorescence at 590 nm (red) in HepG2 cell free culture (AID 720684)
Conditions: cell-free medium autofluorescence, red 540/590 nm; series mostly up to 91.3 µM; fluorescence, % of Rose Bengal: at the top concentration
Text: U.S. Tox21 Program National Center for Advancing Translational Sciences [NCATS] NIH Chemical Genomics Center [NCGC] U.S. Environmental Protection Agency [EPA] National Institutes of Environmental Health Sciences [NIEHS] National Toxicology Program [NTP] U.S. Food and Drug Administration [FDA] Tox21 Assay Overview: Compound auto fluorescence often interferes with screening of the compound library against various biological targets and signaling pathways. Some of these compounds may have fluorophoric properties. Such properties may interfere with the assay outputs resulting in false positives and/or negatives. To decrease such complications and ensure the compound activities are relevant in terms of biological response, the Tox21 10K compound library was screened for auto fluorescence. From the fluorophores used as reporter signals in our screening assays, the auto fluorescence equivalencies of compounds against three fluorophores have been evaluated: Triamterene, Fluorescein and Rose Bengal sodium for blue, green and red fluorescence, respectively. The fluorescence intensities were measured using Excitation/Emission wavelengths at 405/460nm, 485/535nm and 540/590nm for blue, green and red labels, respectively. This assay includes the red fluorescence data.
Tox21 Assay Protocol Summary: 5 uL of culture medium (MEM containing 10% FBS) per well was dispensed into black wall/clear bottom 1536-well plates using a Multidrop Combi Dispenser (ThermoFisher Scientific, Waltham, MA). After 23 nL compound or DMSO vehicle was transferred into assay plate by a pintool work station (Kalypsys, San Diego, CA), fluorescence intensities in the assay plates were measured by an Envision (PerkinElmer, Shelton, CT) plate reader using three labels for measuring blue, green and red fluorescence at […] 460, 535 and 590nm respectively.
On the % scale 0 is the no-effect control and ±100 the full control effect.

Compound	outcome	fluorescence, % of Rose Bengal
Clc1ccc(C(c2ccccc2Cl)C(Cl)(Cl)Cl)cc1 (stereo not given)	inactive	–
C=CC(=O)OCC(COC(=O)C=C)(COC(=O)C=C)COC(=O)C=C	–	-0.151%
O=S(=O)(c1ccc(Cl)cc1)c1ccc(Cl)cc1	–	-0.401% [at 95.7 µM]
Cc1cc(SCc2sc(-c3ccc(C(F)(F)F)c(F)c3)nc2C)ccc1OCC(=O)O	–	0.0002%
N#C/C=C/C#N	–	0.0023% [at 95.7 µM]
C=CCC1=C(C)C(OC(=O)C2C(C=C(C)C)C2(C)C)CC1=O (stereo not given)	–	0.261% [at 95.7 µM]
O=c1oc2ccccc2c(O)c1Cc1c(O)c2ccccc2oc1=O	–	0.445% [at 18.6 µM]
c1ccc(OCC2CO2)cc1 (stereo not given)	–	0.0102%
O=C(O)COc1nc(Cl)c(Cl)cc1Cl	–	-0.442% [at 95.7 µM]
CC(C)(C)c1cc([N+](=O)[O-])cc(C(C)(C)C)c1O	–	-0.0008%
CC(C)[C@H](C(=O)O[C@H](C#N)c1cccc(Oc2ccccc2)c1)c1ccc(Cl)cc1	–	-0.151%
ClC(Cl)=C(c1ccc(Cl)cc1)c1ccc(Cl)cc1	inactive	–
C[C@]12CC[C@H]3[C@@H](CCC4=CC(=O)CC[C@@]43C)[C@@H]1CC[C@@H]2O	–	-0.132%
CCCCCCCCCCCCCC[P+](CCCCCC)(CCCCCC)CCCCCC (tested in a mixture with another compound)	–	0.112%
CC1(C)[C@H](C(=O)O[C@H](C#N)c2cccc(Oc3ccccc3)c2)[C@@H]1/C=C(\Cl)C(F)(F)F	–	0.0031%
Cc1cc(C(C)(C)c2cc(C)c(O)c(C)c2)cc(C)c1O	–	0.298%
Oc1c(Br)c(Br)c(Br)c(Br)c1Br	–	-0.269%
Fc1cccc(Cl)c1CCl	–	0.0261%
C[C@@H]1CC[C@@]2(OC1)O[C@H]1[C@@H](O)[C@H]3[C@@H]4CC[C@H]5C[C@@H](O[C@@H]6O[C@H](CO)[C@H](O[C@@H]7O[C@H](CO)[C@@H](O)[C@H](O[C@@H]8OC[C@@H](O)[C@H](O)[C@H]8O)[C@H]7O[C@@H]7O[C@H](CO)[C@@H](O)[C@H](O[C@@H]8O[C@H](CO)[C@@H](O)[C@H](O)[C@H]8O)[C@H]7O)[C@H](O)[C@H]6O)[C@H](O)C[C@]5(C)[C@H]4CC[C@]3(C)[C@H]1[C@@H]2C	–	0.11% [at 95.7 µM]
CCC(C)c1cc([N+](=O)[O-])cc([N+](=O)[O-])c1OC(=O)C=C(C)C (stereo not given)	–	0.022%

Compound	outcome	fluorescence, % of Rose Bengal
CCCOCC(=Nc1ccc(Cl)cc1C(F)(F)F)n1ccnc1	–	0.269%
N#CNC#N	–	-0.0273% [at 95.7 µM]
CC(=O)C(Cl)(Cl)Cl	–	0.0796%
O=c1[nH]c2ccccc2n1CCCN1CCC(n2c(=O)[nH]c3cc(Cl)ccc32)CC1	–	0.353% [at 46 µM]
O=C/C(Cl)=C(/Cl)C(=O)O	inactive	–
CCCCCCCCCCCCBr	–	-0.0532%
[Hg+2].[I-].[I-]	–	-0.0057%
C[C@H]1CC[C@@H]2[C@@H](C)[C@H]3[C@H](C[C@H]4[C@@H]5CC=C6CC(O[C@@H]7O[C@H](CO)[C@H](O)[C@H](O[C@@H]8O[C@H](CO)[C@@H](O)[C@H](O)[C@H]8O)[C@H]7O[C@H]7O[C@@H](C)[C@H](O)[C@@H](O)[C@H]7O)CC[C@]6(C)[C@H]5CC[C@]34C)N2C1 (stereo not given in full)	inactive	–
Nc1ccc(Cc2ccc(N)c(Cl)c2)cc1Cl	–	0.129%
CCCCCCCCCCCCCN1CC(C)OC(C)C1 (stereo not given)	–	-0.0768%
c1ccc2c(c1)[nH]c1cnccc12	–	0.325%
Cc1cc(N=Nc2ccccc2C)ccc1N	inactive	–
CC(C)CCCCCCCOP(=O)(Oc1ccccc1)Oc1ccccc1	–	0.122%
FC(Cl)(Cl)Cl	–	0.0102%
BrC(Br)C(Br)(Br)Br	–	0.0849%
CCCN(CC)CC1COC2(CCC(C(C)(C)C)CC2)O1 (stereo not given)	–	-0.0179%
CCN(CC)c1c([N+](=O)[O-])cc(C(F)(F)F)c(N)c1[N+](=O)[O-]	–	-0.115%
Oc1ccc(C2(c3ccc(O)cc3)CCCCC2)cc1	–	0.0337%
Cc1c(Cl)c(=O)oc2cc(OP(=O)(OCCCl)OCCCl)ccc12	–	-0.118% [at 46 µM]
O=[N+]([O-])c1cc(C(F)(F)F)c(Cl)c([N+](=O)[O-])c1Cl	–	-0.0266%

— PubChem BioAssay (Tox21)
